Data taken from PubChem BioAssay AID504840 (Johns Hopkins Ion Channel Center, 2011).
Screen size: about 1,500 compounds; about 890 (59%) were called active. So high a share suggests a set chosen from earlier hits. A selection follows. Results with a measured potency or affinity are listed apart. A number with no mark means an inactive call.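 The calls were made as follows: active = inhibition of the choline-evoked signal at any tested dose together with a fitted dose-response curve; inactive = no inhibition at any dose or no curve.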

molecular target: High affinity choline transporter 1 (Homo sapiens) (UniProt Q9GZV3); test: human choline transporter blockers, potency – cell-based, 5-point CRC, membrane potential dye, dose response (AID 504840); details: HEK293-CHT, choline-induced depolarization, CHT with LV-to-AA double alanine mutation; series mostly up to 37 µM; inhibition: at the top concentration;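 also: 0% = buffer-only response and 100% = EC90 choline response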
Sequence (Q9GZV3 whole entry, looked up): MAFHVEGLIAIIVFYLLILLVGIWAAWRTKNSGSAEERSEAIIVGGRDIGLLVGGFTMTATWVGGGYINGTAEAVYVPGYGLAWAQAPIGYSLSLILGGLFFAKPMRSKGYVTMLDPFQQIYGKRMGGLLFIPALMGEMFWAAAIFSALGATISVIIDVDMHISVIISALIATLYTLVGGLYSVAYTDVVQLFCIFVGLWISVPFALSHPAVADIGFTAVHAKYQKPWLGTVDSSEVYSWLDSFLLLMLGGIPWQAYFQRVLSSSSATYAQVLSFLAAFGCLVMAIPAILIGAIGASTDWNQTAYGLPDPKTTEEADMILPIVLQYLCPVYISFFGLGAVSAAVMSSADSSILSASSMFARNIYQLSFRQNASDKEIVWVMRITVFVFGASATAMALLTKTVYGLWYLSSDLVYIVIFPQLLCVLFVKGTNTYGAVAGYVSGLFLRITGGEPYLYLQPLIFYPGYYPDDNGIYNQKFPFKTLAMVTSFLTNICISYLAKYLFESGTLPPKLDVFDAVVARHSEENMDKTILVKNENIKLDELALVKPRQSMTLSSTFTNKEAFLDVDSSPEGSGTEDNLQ

SMILES	inhibition [%]
COc1cc(OC)c2c(-c3ccccc3)cc(=O)oc2c1C(CCN1CCCC(C)C1)c1ccc(N(C)C)cc1 (stereo not given)	42.6
COc1cc(OC)c2c(-c3ccccc3)cc(=O)oc2c1C(CCN1CCCCC1)c1ccc(N(C)C)cc1 (stereo not given)	49.8
COc1ccc(C(CCN2CCCC2)c2c(OC)cc(OC)c3c(-c4ccccc4)cc(=O)oc23)cc1 (stereo not given)	49.9
COc1cc(OC)c2c(-c3ccccc3)cc(=O)oc2c1C(CCN1CCCCC1)c1ccc2c(c1)OCO2 (stereo not given)	56.1
COc1ccc(C(CCN2CCCC(C)C2)c2c(OC)cc(OC)c3c(-c4ccccc4)cc(=O)oc23)cc1 (stereo not given)	41.5
COc1cc(OC)c2c(-c3ccccc3)cc(=O)oc2c1C(CCN1CCCC1)c1ccc2c(c1)OCO2 (stereo not given)	53.8
O=C(Nc1nonc1-c1ccc(Cl)cc1)c1ccco1	15.7
Cc1ccc[n+](CC(=O)Nc2cc(C(F)(F)F)ccc2N2CCOCC2)c1	72.7
COc1ccc(N(C)S(=O)(=O)c2cccc(C(=O)NC3CCC(C)CC3)c2)cc1 (stereo not given)	22.7
CC(=O)N1CCN(S(=O)(=O)c2cccc(C(=O)NC3CCC(C)CC3)c2)CC1 (stereo not given)	19.6
CC1CCCC(NC(=O)c2cccc(N3CCCC3=O)c2)C1C (stereo not given)	46
CN1CCN(S(=O)(=O)c2cccc(C(=O)NC3CCCc4ccccc43)c2)CC1 (stereo not given)	60.3
O/N=C/c1ccnc(SCc2ccccc2)n1	35.9
Cc1cc(C)nc(SCc2cc(=O)c(OC(=O)c3cc([N+](=O)[O-])ccc3Cl)co2)n1	75.3
Cc1ccnc(SCc2cc(=O)c(OC(=O)c3ccc(S(=O)(=O)N(C)C)cc3)co2)n1	61.1
Cc1cc(=O)[nH]c(SCC(=O)c2ccc(C)c(C)c2)n1	58.9
CCCCNS(=O)(=O)c1ccc2nc(SCC(=O)c3ccccc3OC)[nH]c2c1	71.7
C=CCNS(=O)(=O)c1ccc(N2C(=O)c3ccccc3C2=O)cc1	16.9
CC(NC(=O)c1ccc(N2CCNCC2)c([N+](=O)[O-])c1)C12CC3CC(CC(C3)C1)C2 (stereo not given)	54.6
Cc1[nH]n(-c2cccc(Cl)c2)c(=O)c1-c1ccccc1	41.6
COc1ccc2c(c1)CC(C)C/C2=N\NC(=O)c1ccco1 (stereo not given)	29.7
NC(=O)CC(NC(=O)c1ccc(Br)cc1)c1ccc(N2CCCCCC2)c([N+](=O)[O-])c1 (stereo not given)	44.8
NC(=O)CC(NC(=O)c1ccc(Br)cc1)c1ccc(N2CCCCCCC2)c([N+](=O)[O-])c1 (stereo not given)	30.9
CCC(CC)Nc1ccc(C(CC(N)=O)NC(=O)c2ccccc2)cc1[N+](=O)[O-] (stereo not given)	62.7
NC(=O)CC(NC(=O)c1ccccc1)c1ccc(N2CCc3ccccc3C2)c([N+](=O)[O-])c1 (stereo not given)	64.7
